Records with an inconclusive call do not appear. Unmarked numbers belong to inactive results. Activity calls are given as the source filed them. Calls come from the whole dose curve; as a rule, active = well fitted inhibition curve with a large enough effect; inconclusive = small, poorly fitted or top-dose-only effect; inactive = flat fitted curve, though single readings scatter. Where a SMILES comes first, the peptide text is derived from it. [ ]: non-standard residue; d: D form. The star is where a group is joined. Dolaproine = CO[C@@H]([C@@H]1CCCN1)[C@@H](C)C(=O)O; Dil = CC[C@H](C)[C@H](NC)[C@@H](CC(=O)O)OC; Doe = c1ccc(C[C@H](N*)c2nccs2)cc1; Aib = CC(C)(N)C(=O)O
Assay: P-glycoprotein substrates identified in KB-8-5-11 adenocarcinoma cell line, qHTS therapeutic library screen (AID 1346987); note: nearly all actives have a fitted effect of over 65% in size
Details: KB-8-5-11 (P-gp overexpressing) viability, CellTiter-Glo, 72 h; series mostly up to 44.5 µM; activity change, negative = cytotoxicity: at the top concentration
Text: The ATP-binding cassette transporters P-glycoprotein (P-gp) is known to limit brain penetration of many chemotherapy drugs. […] As such, we developed a high-throughput screen (HTS) to identify substrates of P-gp from a series of chemical libraries including the National Center for Advancing Translational Sciences Pharmaceutical Collection NPC, 2,816 compounds), testing a total of 10,804 compounds, most of which have known mechanisms of action. We used the CellTiter-Glo viability assay to test library compounds against the parental KB-3-1 human cervical adenocarcinoma cell line and the colchicine-selected sub-line KB-8-5-11 that over-expresses P-gp. KB-8-5-11 cells were also tested in the presence of a P-gp inhibitor (tariquidar) to assess reversability of transporter-mediated resistance. Of the tested compounds, a total of 90 P-gp substrates were identified including 55 newly identified P-gp substrates. Substrates were confirmed using an orthogonal killing assay against HEK-293 cells transfected with P-gp. As exemplars, we confirmed that […] (cyclin-dependent kinase inhibitor); AT9283, (Janus kinase 2/3 inhibitor); ispinesib (kinesin spindle protein inhibitor); gedatolisib (PKI-587, phosphoinositide 3-kinase/mammalian target of rampamycin inhibitor); GSK-690693 (AKT inhibitor); and KW-2478 (heat shock protein 90 inhibitor) were substrates , and direct ATPase stimulation was assessed. ABCG2 was also found to confer high levels of resistance to AT9283, GSK-690693 and gedatolisib, while ispinesib, AT7519 and KW-2478 were weaker substrates.
The HeLa derivative cell line, KB-3-1, and its colchicine-selected, P-gp-overexpressing subline, KB-8-5-11 were maintained in DMEM with 10% FCS and Pen/Strep with glutamine at 37 degree C in 5% CO2. For KB-8-5-11 cells, colchicine was added to the medium at a concentration of 100 ng/mL. HEK-293 cells transfected with empty vector (pcDNA) or vector containing human ABCB1 (MDR-19) or ABCG2 (R-5) have been described previously (Robey, Lin, Qiu, Chan & Bates, 2011) and were maintained in EMEM supplemented with 10% FCS, Pen/Strep and glutamine with 2 mg/ml G418 to select for the expression of the transporter. Cultures were confirmed to be free of mycoplasma infection using the MycoAlert Mycoplasma Detection Kit (Lonza, Walkersville, MD). For the screen, assay medium was identical to culture medium except for KB-8-5-11 where colchicine was excluded from the medium.
All cell lines were plated into 1536-well plates at 500 cells/well in 5 uL media. Compounds were then pinned in dose-response using a 1536-head pin tool (Kalypsis, San Diego, CA) and plates were incubated at 37 degree C in 5% CO2 for an additional 72 h. CellTiter-Glo reagent (Promega) was dispensed into the wells, incubated for 5 min and luminescence was read on a ViewLux instrument (Perkin-Elmer). Cytotoxic compounds were defined as those that yielded a curve class of -1.1, -1.2, -2.1, -2.2, -2.3, or -2.4, a maximum response of >50% and an AC50 of < 10 uM. Cherry-picked hits from screening analysis were tested with both the KB pair of cell lines, and the pcDNA (empty vector control) and MDR-19 (P-gp overexpressing) pair were tested, in the absence and presence of tariquidar.
% is set by controls: 0 for no effect and ±100 for the full control effect; potency is the fitted concentration of half-maximal effect.

SMILES	Potency	activity change, negative = cytotoxicity	outcome
CC(=O)O[C@@H]1[C@@H](O)[C@H]2O[C@@H]3C=C(C)[C@@H](O)C[C@]3(CO)[C@]1(C)[C@]21CO1	0.904 µM (active)	–	–
c1ccc([C@@H]2C[C@H]2NC2CCNCC2)cc1	–	-9.87%	–
CNC(C)CC1CCCCC1 (stereo not given)	–	-9.81%	–
CC(=O)O[C@H]1CC[C@H]2[C@@H]3CC[C@H]4CC(=O)C=C(C)[C@]4(C)[C@H]3CC[C@]12C	–	-3.08%	–
CC1CCCC(O)CCC/C=C/c2cc(O)cc(O)c2C(=O)O1 (stereo not given)	–	-11.3%	–
C=C(C)[C@@]12O[C@@H]1[C@@]1(C)C(=CC2=O)CC[C@@H](OC(C)=O)[C@@H]1C	5.17 µM (active)	–	–
CCOC(=O)C1(c2ccccc2)CCCN(C)CC1 (stereo not given)	–	-2.73%	–
C[C@]12CC[C@H]3[C@@H](CCC4=C/C(=N/OCC(=O)O)CC[C@@]43C)[C@@H]1CC[C@@H]2O	–	7.11%	–
Cc1c(N[C@@H](c2nnc(-c3ccc(C#N)cc3)o2)[C@H](C)O)ccc(C#N)c1Cl	–	-19.1%	–
N#Cc1ccc(N2CCN(C(=O)COc3ccc4[nH]cc(CCN)c4c3)CC2)cc1	–	-9.45%	–
CCN(CC)/[N+]([O-])=N/O	–	-1.36%	–
C/C=C(\CC)C(=O)NC(N)=O	–	-16.2%	–
Cc1ccccc1C1=CCN(C)CC1	–	–	inactive
COc1ccc2c3c4n(c2c1)[C@@H](C=C(C)C)OOC(C)(C)C[C@@H]4N1C(=O)[C@@H]2CCCN2C(=O)[C@]1(O)[C@H]3OCC=C(C)C	–	-14.8% [at 17.3 µM]	–
Clc1ccc([C@@H]2C[C@H]3CC[C@@H]2N3)cn1	–	-14% [at 93.4 µM]	–
CC(=O)O[C@H]1C[C@]2(O)[C@@H]3CC[C@@H]4C[C@@H](O)CC[C@]4(C)[C@H]3CC[C@]2(C)[C@H]1c1ccc(=O)oc1	0.0517 µM (active)	–	–
C/C=C1/CN2CC[C@]34C(=Nc5ccccc53)[C@@H]2C[C@@H]1[C@H]4C(=O)OC	–	-1.5%	–
NCCCCCNC1(c2ccccc2)CCCCC1	–	-3.51%	–
C[C@]12CC[C@H](O)C[C@H]1CC[C@@H]1[C@@H]2[C@H](O)C[C@]2(C)[C@@H](c3ccc(=O)oc3)CC[C@]12O	0.0517 µM (active)	–	–
C=C1[C@@H](C)[C@H]2[C@H](Cc3ccccc3)NC(=O)[C@]23[C@H](OC(C)=O)/C=C/[C@](C)(O)C(=O)[C@@H](C)C/C=C/[C@H]3[C@@H]1O	9.2 µM (active)	–	–

SMILES	Potency	activity change, negative = cytotoxicity	outcome
COc1cc([C@@H]2c3cc4c(cc3[C@@H](O)[C@H]3COC(=O)[C@H]23)OCO4)cc(OC)c1O	0.651 µM (active)	–	–
CCOc1cc(C=O)ccc1O	–	0.902%	–
CC1=C[C@H]2O[C@@H]3C[C@H]4OC(=O)/C=C/C=C/C(=O)OCC/C(C)=C/C(=O)OC[C@@]2(CC1)[C@]4(C)[C@]31CO1	0.0178 µM (active)	–	–
C1CN(P2(N3CC3)=NP(N3CC3)(N3CC3)=NP(N3CC3)(N3CC3)=N2)CCO1 (stereo not given)	–	0.691%	–
COC(=O)CC1CC2(C(=O)c3c(O)cccc3C2(O)C(=O)OC)C(C)O1 (stereo not given)	–	–	inactive
C[C@]12CC[C@H](O)CC1=CC[C@@H]1C2CC[C@]2(C)[C@@H](C3=CC(=O)OC3)CC[C@]12O (stereo not given in full)	10.1 µM (active)	–	–
CCC(=O)O[C@H]1[C@@H](N2CCCCC2)C[C@H]2[C@@H]3CC[C@H]4C[C@H](OC(C)=O)[C@@H](N5CCCCC5)C[C@]4(C)[C@H]3CC[C@@]21C	–	-16.8%	–
C[C@]12CC[C@H](O)C[C@@H]1CC[C@@H]1[C@@H]2CC[C@]2(C)C(=O)CC[C@@H]12	–	-4%	–
CC(=O)OC[C@]12C[C@H](OC(=O)CC(C)C)C(C)=C[C@H]1O[C@@H]1[C@H](O)C[C@@]2(C)[C@]12CO2	0.709 µM (active)	–	–
CC(=O)O[C@@H]1[C@H]2CC[C@H]3[C@@](C)(O)[C@@H]4C[C@H](O)C(C)(C)[C@@]4(O)[C@H](O)C[C@@]13C[C@@]2(C)O	–	–	inactive [at 17.3 µM]
C[C@]12CC[C@H](O[C@@H]3O[C@H](CO)[C@@H](O)[C@H](O)[C@H]3O)CC1=CC[C@@H]1C2CC[C@]2(C)[C@@H](C3=CC(=O)OC3)CC[C@]12O (stereo not given in full)	4.85 µM (active)	–	–
C[C@@H]1[C@H]2Cc3ccc(O)cc3[C@]1(C)CCN2C	–	-5.37% [at 163 µM]	–
C[C@@H](CN1CCC(n2c(=O)[nH]c3cc(Br)ccc32)CC1)NC(=O)[C@@H]1C[C@H]1c1ccccc1	20.6 µM (active)	–	–
O=C(NCCN1CCC2(CC1)C(=O)NCN2c1cccc(F)c1)c1ccc(F)c(F)c1	16.4 µM (active)	–	–
C[C@]12CC[C@H]3[C@@H](CCC4=CC(=O)CC[C@@]43C)[C@@H]1CC[C@H]2O	2.59 µM (active)	–	–
CC[C@@H]1C[C@H]2CC[C@H](O2)[C@H](C)C(=O)O[C@@H](C)C[C@@H]2CC[C@@H](O2)[C@@H](C)C(=O)O[C@H](CC)C[C@H]2CC[C@H](O2)[C@H](C)C(=O)O[C@@H](C)C[C@@H]2CC[C@@H](O2)[C@@H](C)C(=O)O1	1.93 µM (active)	–	–
CCC(=O)O[C@](Cc1ccccc1)(c1ccccc1)[C@H](C)CN(C)C	20 µM (active)	–	–
CC[C@H](C)[C@@H]([C@@H](CC(=O)N1CCC[C@H]1[C@H](OC)[C@@H](C)C(=O)N[C@@H](Cc1ccccc1)c1nccs1)OC)N(C)C(=O)[C@@H](NC(=O)C(C)(C)N)C(C)C (H-[Aib]V[Dil][Dolaproine]-Doe)	0.146 µM (active)	–	–
CCCCN1[C@@H]2CC[C@H]1CC(OC(c1ccc(F)cc1)c1ccc(F)cc1)C2 (stereo not given in full)	18.4 µM (active)	–	–
CC1=C[C@H]2O[C@@H]3[C@H](O)[C@@H](O)[C@](C)([C@@]2(CO)C[C@@H]1O)[C@]31CO1	2.06 µM (active)	–	–
